Experimental findings from PubChem BioAssay (EPA / NIEHS) are described below.

Structures are written as SMILES. Results filed as inconclusive are left out. Activity calls are given as the source filed them. The calls were made as follows: active = hit-call score of the fitted dose curve at least 0.9, where 1 is the maximum; inconclusive = response in the unintended direction; inactive = score below 0.9.

Assay [1] is described as follows: TOX21_p53_BLA_p2_viability: Viability Assessment in the Tox21 HCT-116 p53 Agonism Beta-lactamase Assay, Phase 2 (AID 2283591).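 Also: actives lower the ATP signal meaning cytotoxicity.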 The procedure, abridged: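 Cytotoxicity readout: CellTiter-Glo ATP luminescence, 30 min at room temperature, after the beta-lactamase read. Cells were HCT116 exposed 16 h at 37C to compounds pin-transferred at 217-fold dilution from DMSO stocks.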

The target in assay [2] is Cellular tumor antigen p53 (Homo sapiens) (UniProt P04637). The assay is described as follows: TOX21_p53_BLA_p2_ratio: Tox21 HCT-116 p53 Agonism Beta-lactamase Assay, Ratio, Phase 2 (AID 2283592). An outline of the steps: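 First, HCT116 reporter cells settle for 5 h at 37C. Next, DMSO compound solutions are pinned in (217-fold dilution) and left 16 h. Finally, CCF4-AM substrate is loaded 2 h at room temperature and the 460/530 nm ratio read.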

The nature of assay [3]: TOX21_p53_BLA_p3_viability: Viability Assessment in the Tox21 HCT-116 p53 Agonism Beta-lactamase Assay, Phase 3 (AID 2283593).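 Also: cells exposed to compound for 16 h before reading.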 The procedure, abridged: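 Cellular ATP was quantified by CellTiter-Glo luminescence, read after 30 min at room temperature. Beforehand, HCT116 cells (4000/well) received compound 5 h post-seeding, 217-fold diluted from DMSO, then incubated 16 h at 37C.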

Assay [4] has as its target Cellular tumor antigen p53 (Homo sapiens) (UniProt P04637). The assay is described as follows: TOX21_p53_BLA_p3_ratio: Tox21 HCT-116 p53 Agonism Beta-lactamase Assay, Ratio, Phase 3 (AID 2283596). An outline of the steps:
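Cells were seeded at 4000/well, rested 5 h at 37C, then dosed with DMSO compound solutions (217-fold dilution) for 16 h. CCF4-AM substrate was loaded for 2 h at room temperature, and the 460/530 nm emission ratio was fitted for gain of signal versus DMSO.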

A short description of assay [5]: TOX21_p53_BLA_p4_viability: Viability Assessment in the Tox21 HCT-116 p53 Agonism Beta-lactamase Assay, Phase 4 (AID 2283597).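 Also: hits lower the luminescence signal meaning cytotoxicity.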 The procedure, abridged:
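4000 HCT116 cells per well; 5 h attachment; compounds from DMSO, 217-fold dilution; 16 h at 37C. Then CCF4-AM, 2 h RT, followed by CellTiter-Glo, 30 min RT, luminescence. Decrease = cytotoxicity.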

Assay [6] addresses Cellular tumor antigen p53 (Homo sapiens) (UniProt P04637). The assay can be described thus: TOX21_p53_BLA_p5_ratio: Tox21 HCT-116 p53 Agonism Beta-lactamase Assay, Ratio, Phase 5 (AID 2283599). The procedure, abridged: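 Beta-lactamase reporter ratio (blue 460 nm over green 530 nm, 405 nm excitation) after 2 h CCF4-AM loading, in HCT-116 cells exposed 16 h at 37 C to compounds pinned at 217-fold dilution. Increases relative to DMSO baseline scored.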

Assay [7] is described as follows: TOX21_p53_BLA_p5_viability: Viability Assessment in the Tox21 HCT-116 p53 Agonism Beta-lactamase Assay, Phase 5 (AID 2283600). The procedure, abridged:
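Decreased CellTiter-Glo luminescence denotes lost viability. Exposure: 16 h at 37C, 5% CO2, with compounds from DMSO stocks diluted 217-fold in wells of 4000 cells.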

Assay [8] deals with Cellular tumor antigen p53 (Homo sapiens) (UniProt P04637). The assay is described as follows: TOX21_p53_BLA_p4_ratio: Tox21 HCT-116 p53 Agonism Beta-lactamase Assay, Ratio, Phase 4 (AID 2283601). An outline of the steps: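 Signal is the blue/green (460nm/530nm) ratio of cleaved versus uncleaved CCF4-AM substrate, read after 2 h substrate loading. Cells were HCT116 carrying the p53-responsive beta-lactamase reporter, dosed 16 h at 37C, 5% CO2; CellTiter-Glo measured in parallel.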

Assay [9] addresses Thyroid hormone receptor alpha (Rattus norvegicus) + Thyroid hormone receptor beta (Rattus norvegicus) (UniProt P18113+P63059). The assay can be described thus: TOX21_TR_LUC_GH3_Antagonist_Followup: Tox21 GH3 Thyroid Hormone Receptor Antagonism Luciferase Follow-Up Assay (AID 2283942). An outline of the steps: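 Loss of T3-driven (1.0 nM final) reporter activity in GH3 cells was read by ONE-Glo luminescence after 24 h incubation at 37C; 15-point compound series spanned 92 uM to 5nM final, 1,500 cells/well.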

For assay [10], the target named is THRB (gene 7068) (UniProt P10828). The assay can be described thus: TOX21_TRB_BLA_Antagonist_Followup_ratio: Tox21 Thyroid Hormone Receptor beta Antagonism Beta-lactamase (BLA) Follow-Up Assay, Ratio (AID 2283958). An outline of the steps:
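Cells were plated and allowed to attach for 5 h, then dosed with compounds in DMSO at 11 concentrations for 18 h at 37C. Beta-lactamase reporter activity was measured via CCF4-AM FRET as the 460:530 nm ratio.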

Assay [11] can be described thus: TOX21_TRB_BLA_Antagonist_Followup_viability: Viability Assessment in the Tox21 Thyroid Hormone Receptor beta Antagonism Beta-lactamase (BLA) Follow-Up Assay (AID 2283961). An outline of the steps:
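HEK293T cells with GAL4-human TRβ LBD and UAS-bla reporter, 3,000 cells/well in 2% charcoal-stripped FBS medium; 11-point concentrations in triplicate, 18 h at 37C. Viability from ATP by CellTiter-Glo luminescence, 30 min RT, same plates.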

In assay [12] the target is THRB (gene 7068) (UniProt P10828). The assay can be described thus: TOX21_TRB_COA_Antagonist_Followup_ratio: Tox21 Thyroid Hormone Receptor beta Antagonism through Coactivator Recruitment Follow-Up Assay, Ratio (AID 2283967). The procedure, abridged: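 Coactivator recruitment to the GST-tagged TRb ligand-binding domain (5.0 nM) was read as the 520/495 nm TR-FRET ratio, using 200 nM fluorescein SRC-2 peptide and 2 nM terbium anti-GST. Scaled between DMSO and T3 wells; loss of signal fitted.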

A short description of assay [13]: TOX21_TR_RXR_BLA_Antagonist_Followup_viability: Viability Assessment in the Tox21 Thyroid Hormone Receptor beta Retinoid X Receptor alpha (RXRa) Antagonism Beta-lactamase (BLA) Follow-Up Assay (AID 2283979). An outline of the steps: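 Follow-up compounds (11 concentrations, triplicate) were incubated 16 h at 37C/5% CO2 with HEK293T RXRa-bla cells seeded at 2,500/well in charcoal-stripped-serum medium. ATP content by CellTiter-Glo luminescence gave viability; curves fitted in both directions against DMSO.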

For assay [14], the target named is PGR (gene 5241) (UniProt P06401). The assay can be described thus: TOX21_PR_BLA_Followup_Antagonist_ratio: Tox21 HEK293 Progesterone Receptor (PR) Antagonism Beta-lactamase Follow-Up Assay, Ratio (AID 2283934).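 Also: PR-UAS-bla HEK293T cells stimulated with 1 nM R5020 agonist for 16 hr.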 The procedure, abridged: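 Cells are plated, rested 6 hr, then dosed with test compound in DMSO and challenged with 1 nM promegestone. After 16 hr incubation, substrate loading for 2 h at room temperature precedes fluorescence reading; viability is measured in the same wells.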

A short description of assay [15]: TOX21_PR_BLA_Followup_Antagonist_viability: Viability Assessment in the Tox21 HEK293 Progesterone Receptor (PR) Antagonism Beta-lactamase Follow-Up Assay (AID 2283936).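 Also: cells exposed to compound with R5020 agonist for 16 h; hits lower the luminescence signal meaning cytotoxicity.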 The procedure, abridged: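 PR-UAS-bla HEK293T cells in medium with 2% charcoal-stripped FBS were treated with compounds plus R5020 for 16 hr at 37C. After the beta-lactamase read, CellTiter-Glo was added to the same wells and luminescence read after 30 min at room temperature.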

A short description of assay [16]: TOX21_PR_LUC_Followup_Antagonist_viability: Viability Assessment in the Tox21 HEK293 Progesterone Receptor (PR) Antagonism Luciferase Follow-Up Assay (AID 2283940). The procedure, abridged:
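HEK293-PR-A-luc, 3,000 cells/well; 5 h at 37C/0% CO2; compound pin transfer; 16 h incubation; CellTiter-Glo ATP luminescence, signal loss = cytotoxicity.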

A short description of assay [17]: TOX21_PR_BLA_Followup_Agonist_viability: Viability Assessment in the Tox21 HEK293 Progesterone Receptor (PR) Agonism Beta-lactamase Follow-Up Assay (AID 2283935).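 Also: signal loss means lower viability so actives are cytotoxic.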 An outline of the steps: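 Cells were plated in medium with 2% charcoal-stripped FBS and rested 6 hr. Compounds in DMSO were then added for 16 hr at 37C, followed by the FRET substrate step and CellTiter-Glo luminescence after 30 min.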

Assay [18] deals with PGR (gene 5241) (UniProt P06401). The assay is described as follows: TOX21_PR_LUC_Followup_Antagonist: Tox21 HEK293 Progesterone Receptor (PR) Antagonism Luciferase Follow-Up Assay (AID 2283938).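 Also: curve fitted upward as signal gain over DMSO baseline despite antagonist label.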 The procedure, abridged:
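HEK293-PR-A-luc cells, 3,000/well, preincubated 5 h at 37C before compound addition in DMSO; 16 h compound exposure at 37C. ONE-Glo luciferase luminescence read after 30 min at room temperature, fitted relative to DMSO baseline.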

Cellular tumor antigen p53 (Homo sapiens), sequence (P04637 whole entry, looked up): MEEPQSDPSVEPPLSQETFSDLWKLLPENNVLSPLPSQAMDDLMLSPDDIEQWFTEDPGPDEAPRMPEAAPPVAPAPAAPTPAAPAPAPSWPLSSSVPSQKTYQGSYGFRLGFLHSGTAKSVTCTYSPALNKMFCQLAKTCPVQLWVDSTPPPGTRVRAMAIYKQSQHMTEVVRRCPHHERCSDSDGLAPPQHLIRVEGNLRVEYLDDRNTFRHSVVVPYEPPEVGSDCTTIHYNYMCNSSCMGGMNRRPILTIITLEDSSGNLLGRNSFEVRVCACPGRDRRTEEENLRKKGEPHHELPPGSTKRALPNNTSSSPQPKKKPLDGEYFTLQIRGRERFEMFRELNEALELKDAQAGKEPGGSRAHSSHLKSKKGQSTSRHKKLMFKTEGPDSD
PGR (gene 5241), sequence (P06401 whole entry, looked up): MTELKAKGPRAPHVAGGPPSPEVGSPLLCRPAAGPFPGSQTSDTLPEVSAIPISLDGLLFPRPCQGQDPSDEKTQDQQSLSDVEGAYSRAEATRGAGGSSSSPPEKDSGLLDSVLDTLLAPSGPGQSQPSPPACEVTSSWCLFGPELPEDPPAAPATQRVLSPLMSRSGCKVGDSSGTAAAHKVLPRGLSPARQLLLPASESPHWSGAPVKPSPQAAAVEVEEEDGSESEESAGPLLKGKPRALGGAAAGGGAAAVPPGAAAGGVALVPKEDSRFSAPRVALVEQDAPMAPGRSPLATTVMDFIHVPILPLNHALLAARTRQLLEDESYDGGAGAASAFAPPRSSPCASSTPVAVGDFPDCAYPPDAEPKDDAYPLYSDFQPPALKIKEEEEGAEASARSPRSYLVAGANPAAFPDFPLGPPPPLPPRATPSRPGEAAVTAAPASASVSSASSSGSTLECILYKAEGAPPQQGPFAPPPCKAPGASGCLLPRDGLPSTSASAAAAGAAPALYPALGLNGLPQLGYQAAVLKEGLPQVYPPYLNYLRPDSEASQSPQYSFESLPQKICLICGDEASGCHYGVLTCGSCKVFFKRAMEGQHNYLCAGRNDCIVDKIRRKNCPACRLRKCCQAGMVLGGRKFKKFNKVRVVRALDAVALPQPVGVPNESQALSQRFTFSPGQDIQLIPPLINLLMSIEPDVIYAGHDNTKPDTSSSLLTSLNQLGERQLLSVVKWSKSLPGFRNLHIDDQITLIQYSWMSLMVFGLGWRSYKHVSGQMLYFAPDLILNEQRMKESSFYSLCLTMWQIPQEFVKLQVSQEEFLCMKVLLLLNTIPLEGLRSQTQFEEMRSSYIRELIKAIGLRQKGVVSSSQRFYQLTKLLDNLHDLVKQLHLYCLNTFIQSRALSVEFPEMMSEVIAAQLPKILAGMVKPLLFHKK
THRB (gene 7068), sequence (P10828 whole entry, looked up, the tested form may be a part): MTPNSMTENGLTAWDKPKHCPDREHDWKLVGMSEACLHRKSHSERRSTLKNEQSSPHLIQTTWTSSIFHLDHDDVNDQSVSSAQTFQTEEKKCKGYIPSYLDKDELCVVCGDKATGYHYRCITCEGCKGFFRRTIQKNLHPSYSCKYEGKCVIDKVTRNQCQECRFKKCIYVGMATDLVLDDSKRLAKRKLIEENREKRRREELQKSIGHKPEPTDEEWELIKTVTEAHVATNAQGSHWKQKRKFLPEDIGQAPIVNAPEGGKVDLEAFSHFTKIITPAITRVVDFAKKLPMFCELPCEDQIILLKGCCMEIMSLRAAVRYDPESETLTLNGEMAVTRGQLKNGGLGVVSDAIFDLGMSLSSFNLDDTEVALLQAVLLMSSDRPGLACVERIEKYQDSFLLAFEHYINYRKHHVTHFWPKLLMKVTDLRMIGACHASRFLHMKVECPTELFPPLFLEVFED

Take `OCCN1CCN(CC/C=C2/c3ccccc3Sc3ccc(C(F)(F)F)cc32)CC1`: the result in assay [1], in assay [2], in assay [3], in assay [4], in [6] and in assay [7] was inactive. Moreover, the result in assay [8] was inactive. Moreover, the AC50 in assay [5] was 36.3 µM (active).

For the compound `CC(C)(C)CC(C)(C)c1ccc(O)c(Cc2ccc(Cl)cc2Cl)c1`, the AC50 in assay [1] is 23 µM (active); in assay [2], 35.4 µM (active); in assay [3] it was 20.1 µM (active); in [4] it was 30.9 µM (active); in assay [5], 10.9 µM (active); in assay [6] it was 28.1 µM (active). Besides, in [7], the AC50 is 13.8 µM (active). Also, in assay [8], the outcome was inactive.

With `NC(N)=NCc1cccc(I)c1`, the compound was classed as inactive in [1], in assay [2], in assay [3], in [4], in assay [5] and in [6]. The compound was classed as inactive in assay [7], in assay [8], in assay [9], in [10], in assay [11] and in assay [12]. Also, the compound was classed as inactive in assay [13].

In the case of `C[C@]12C=CC(=O)C=C1[C@@H](F)C[C@@H]1[C@@H]2[C@@H](O)C[C@@]2(C)[C@H]1CC[C@]2(O)C(=O)CO`, the compound was called inactive in [1], in [2], in assay [5], in assay [6], in assay [7] and in assay [8]. Besides, the result in [14], in assay [15] and in assay [16] was inactive. The AC50 is 37.3 µM (active) in assay [3] and 43.5 µM (active) in assay [4].

For `COC(=O)C1=C(C)NC(C)=C(C(=O)OCC(C)=O)C1c1ccccc1[N+](=O)[O-]` (configuration not stated), the compound was classed as inactive in assay [1], in assay [2], in assay [3], in assay [4], in assay [5] and in [6]. For the same compound, the compound was classed as inactive in [7], in assay [8], in assay [14], in [17], in assay [15] and in assay [16]. For the same compound, the AC50 in [18] was 21.5 µM (active).

Regarding `CCCCCOc1ccc(C2SC(=O)NC2=O)cc1OCC` (configuration not stated), the compound was classed as inactive in assay [1], in assay [2], in [3], in [4], in [5] and in [6]. Further, the outcome in assay [7], in [8], in assay [9], in assay [11] and in assay [13] was inactive. In addition, the half-maximal activity concentration (AC50) was 1.76 µM (active) in assay [10] and 10.8 µM (active) in assay [12].

On to `Cc1cc(O)c(C(C)C)cc1Cl`, for which the compound was classed as inactive in assay [1], in assay [2], in assay [3], in assay [4], in assay [5] and in assay [6]. In addition, the result in assay [7] and in assay [8] was inactive.

As for `CSc1ccc(/C=C2/C(C)=C(CC(=O)O)c3cc(F)ccc32)cc1`, the AC50 in assay [1] is 22.4 µM (active); in assay [3], 41.1 µM (active); in assay [5], 23.1 µM (active); in assay [6], 19.7 µM (active); in [7] it was 36.4 µM (active). The outcome in assay [2], in [4] and in assay [8] was inactive.
